# Source: article PMC7862700, “An all-to-all approach to the identification of sequence-specific readers for epigenetic DNA modifications on cytosine”
# Experiments:
# Assay in all cases: DAPPL (digital affinity profiling via proximity ligation, sequencing); 10 mM Tris-HCl pH 7.5, 50 mM NaCl, 1 mM DTT, 4% glycerol, room temperature, 30 min; GST-TFs on glutathione beads, 16-mer random dsDNA library, 0.1% formaldehyde crosslink after washing; high values mean tight binding
# FLI1 = target: T1, FLI1 (Homo sapiens, UniProt Q01543 1-452); conditions: protein: recombinant; tags: N-terminal GST; dsDNA, one strand shown
# T1 sequence: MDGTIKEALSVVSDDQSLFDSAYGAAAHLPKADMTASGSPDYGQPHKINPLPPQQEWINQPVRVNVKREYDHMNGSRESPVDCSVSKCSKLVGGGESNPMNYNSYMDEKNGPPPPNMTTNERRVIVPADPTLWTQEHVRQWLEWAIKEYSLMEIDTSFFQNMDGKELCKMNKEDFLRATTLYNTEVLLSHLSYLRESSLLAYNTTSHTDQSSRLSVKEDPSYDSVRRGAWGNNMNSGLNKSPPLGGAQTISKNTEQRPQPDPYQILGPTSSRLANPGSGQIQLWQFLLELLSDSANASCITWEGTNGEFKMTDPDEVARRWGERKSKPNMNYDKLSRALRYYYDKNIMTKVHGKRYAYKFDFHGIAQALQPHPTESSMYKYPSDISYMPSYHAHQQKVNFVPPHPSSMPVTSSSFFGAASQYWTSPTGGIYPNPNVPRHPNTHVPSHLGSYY
# Method in brief: (§1)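 A tag-only sample was pooled with DNA-barcoded human transcription factors that had been expressed in yeast as GST fusions and captured on glutathione beads. The pools were incubated for 30 min at room temperature with 200 nmole of a random double-stranded 16-mer DNA library in Tris/NaCl/DTT/glycerol buffer, then washed, crosslinked with 0.1% formaldehyde, proximity-ligated (BsaI/T4 ligase, 1 h, 37 °C), PCR-amplified and sequenced on an Illumina NextSeq500. Binding signal is each hexamer's read frequency for a factor divided by its frequency for the tag-only sample.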
# ELK1 = target: T2, ELK1 (Homo sapiens, UniProt P19419 1-428); conditions: protein: recombinant; tags: N-terminal GST; dsDNA, one strand shown
# T2 sequence: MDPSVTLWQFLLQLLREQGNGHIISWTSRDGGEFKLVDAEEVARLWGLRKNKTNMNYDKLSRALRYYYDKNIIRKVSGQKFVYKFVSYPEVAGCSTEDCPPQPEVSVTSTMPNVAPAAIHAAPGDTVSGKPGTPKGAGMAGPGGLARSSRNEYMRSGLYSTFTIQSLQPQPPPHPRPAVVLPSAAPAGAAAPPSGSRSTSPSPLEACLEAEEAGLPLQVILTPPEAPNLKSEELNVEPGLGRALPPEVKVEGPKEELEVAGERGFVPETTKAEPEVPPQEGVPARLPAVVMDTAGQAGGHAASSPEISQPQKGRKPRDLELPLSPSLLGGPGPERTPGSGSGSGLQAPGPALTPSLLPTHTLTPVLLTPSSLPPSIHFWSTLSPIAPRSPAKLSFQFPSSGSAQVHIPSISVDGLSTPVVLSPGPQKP
# Method in brief: as §1
# GABPA = target: T3, GABPA (Homo sapiens, UniProt Q06546 1-454); conditions: protein: recombinant; tags: N-terminal GST; dsDNA, one strand shown
# T3 sequence: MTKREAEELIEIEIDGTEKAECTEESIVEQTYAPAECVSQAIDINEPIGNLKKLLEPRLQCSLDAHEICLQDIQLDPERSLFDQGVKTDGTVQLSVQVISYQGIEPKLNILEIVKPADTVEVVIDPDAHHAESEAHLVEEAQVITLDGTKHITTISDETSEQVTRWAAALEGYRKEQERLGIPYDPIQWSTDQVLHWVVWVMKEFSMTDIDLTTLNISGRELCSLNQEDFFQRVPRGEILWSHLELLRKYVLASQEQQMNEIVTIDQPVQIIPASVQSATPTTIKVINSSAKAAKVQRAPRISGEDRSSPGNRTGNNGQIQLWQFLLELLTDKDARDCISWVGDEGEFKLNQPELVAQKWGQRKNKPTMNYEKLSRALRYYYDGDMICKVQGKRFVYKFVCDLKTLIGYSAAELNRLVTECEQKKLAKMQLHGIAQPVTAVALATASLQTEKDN
# Method in brief: as §1
# ERG = target: T4, ERG (Homo sapiens, UniProt P11308 1-479); conditions: protein: recombinant; tags: N-terminal GST; dsDNA, one strand shown
# T4 sequence: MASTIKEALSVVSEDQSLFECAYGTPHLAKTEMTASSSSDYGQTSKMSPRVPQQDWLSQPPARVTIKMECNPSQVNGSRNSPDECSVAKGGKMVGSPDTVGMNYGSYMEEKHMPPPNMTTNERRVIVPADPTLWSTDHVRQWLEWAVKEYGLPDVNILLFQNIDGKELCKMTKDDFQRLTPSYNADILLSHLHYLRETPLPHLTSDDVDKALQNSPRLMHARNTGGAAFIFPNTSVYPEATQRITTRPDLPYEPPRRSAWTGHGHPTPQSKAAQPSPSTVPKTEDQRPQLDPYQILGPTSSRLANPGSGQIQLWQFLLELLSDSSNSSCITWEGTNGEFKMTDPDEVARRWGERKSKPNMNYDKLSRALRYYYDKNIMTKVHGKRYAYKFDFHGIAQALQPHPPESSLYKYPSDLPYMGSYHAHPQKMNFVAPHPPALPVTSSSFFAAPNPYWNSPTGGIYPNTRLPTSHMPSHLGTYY
# Method in brief: as §1
# ELF1 = ELF1 (Homo sapiens, UniProt P32519 1-619); conditions: protein: recombinant; tags: N-terminal GST; dsDNA, one strand shown
# Method in brief: as §1
# EHF = target: T5, EHF (Homo sapiens, UniProt Q9NZC4 1-300); conditions: protein: recombinant; tags: N-terminal GST; dsDNA, one strand shown
# T5 sequence: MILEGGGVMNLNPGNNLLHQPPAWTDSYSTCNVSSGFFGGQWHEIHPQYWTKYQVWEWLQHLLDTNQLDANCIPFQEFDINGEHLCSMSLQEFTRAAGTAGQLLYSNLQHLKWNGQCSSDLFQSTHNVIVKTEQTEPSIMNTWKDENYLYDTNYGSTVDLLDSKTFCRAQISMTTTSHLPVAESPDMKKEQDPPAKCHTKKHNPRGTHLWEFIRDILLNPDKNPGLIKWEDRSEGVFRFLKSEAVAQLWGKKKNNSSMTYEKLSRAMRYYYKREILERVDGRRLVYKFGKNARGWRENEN
# Method in brief: as §1
# SPI1 = SPI1 (Homo sapiens, UniProt P17947 1-270); conditions: protein: recombinant; tags: N-terminal GST; dsDNA, one strand shown
# Method in brief: as §1
# SPIB = SPIB (Homo sapiens, UniProt Q01892 1-262); conditions: protein: recombinant; tags: N-terminal GST; dsDNA, one strand shown
# Method in brief: as §1
# ELK3 = target: T6, ELK3 (Homo sapiens, UniProt P41970 1-407); conditions: protein: recombinant; tags: N-terminal GST; dsDNA, one strand shown
# T6 sequence: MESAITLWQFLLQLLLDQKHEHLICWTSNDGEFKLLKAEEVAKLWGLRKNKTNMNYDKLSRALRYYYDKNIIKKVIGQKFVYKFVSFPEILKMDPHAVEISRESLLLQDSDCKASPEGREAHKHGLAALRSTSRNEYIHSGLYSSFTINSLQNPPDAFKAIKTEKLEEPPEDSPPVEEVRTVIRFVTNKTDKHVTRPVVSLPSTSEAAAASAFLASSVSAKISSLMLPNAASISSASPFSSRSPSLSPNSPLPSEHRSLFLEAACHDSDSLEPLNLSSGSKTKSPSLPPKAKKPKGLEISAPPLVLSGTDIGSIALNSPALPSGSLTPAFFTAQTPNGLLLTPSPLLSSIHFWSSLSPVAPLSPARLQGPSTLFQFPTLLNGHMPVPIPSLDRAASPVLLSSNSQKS
# Method in brief: as §1
# FEV = target: T7, FEV (Homo sapiens, UniProt Q99581 1-238); conditions: protein: recombinant; tags: N-terminal GST; dsDNA, one strand shown
# T7 sequence: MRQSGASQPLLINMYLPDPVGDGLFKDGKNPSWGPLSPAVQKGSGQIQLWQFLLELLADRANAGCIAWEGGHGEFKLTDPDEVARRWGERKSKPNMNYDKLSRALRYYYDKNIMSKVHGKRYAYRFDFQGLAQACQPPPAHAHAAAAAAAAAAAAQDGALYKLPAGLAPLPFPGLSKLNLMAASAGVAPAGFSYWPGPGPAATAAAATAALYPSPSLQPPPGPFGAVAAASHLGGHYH
# Method in brief: as §1
# ETV5 = ETV5 (Homo sapiens, UniProt P41161 1-510); conditions: protein: recombinant; tags: N-terminal GST; dsDNA, one strand shown
# Method in brief: as §1
# HSF1 = HSF1 (Homo sapiens, UniProt Q00613 1-529); conditions: protein: recombinant; tags: N-terminal GST; chain copies: 3; dsDNA, one strand shown
# Method in brief: as §1
# SPIC = target: T8, SPIC (Homo sapiens, UniProt Q8N5J4 1-248); conditions: protein: recombinant; tags: N-terminal GST; dsDNA, one strand shown
# T8 sequence: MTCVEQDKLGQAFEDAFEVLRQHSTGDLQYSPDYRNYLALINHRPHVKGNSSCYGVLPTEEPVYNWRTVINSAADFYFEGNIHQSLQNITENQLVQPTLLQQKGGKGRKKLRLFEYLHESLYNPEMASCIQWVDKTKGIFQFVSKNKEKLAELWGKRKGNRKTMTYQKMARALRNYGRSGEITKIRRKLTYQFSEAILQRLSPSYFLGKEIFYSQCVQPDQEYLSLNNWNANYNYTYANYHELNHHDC
# Method in brief: as §1
# ELF4 = ELF4 (Homo sapiens, UniProt Q99607 1-663); conditions: protein: recombinant; tags: N-terminal GST; dsDNA, one strand shown
# Method in brief: as §1
# ELK4 = target: T9, ELK4 (Homo sapiens, UniProt P28324-2 1-405); conditions: protein: recombinant; tags: N-terminal GST; dsDNA, one strand shown
# T9 sequence: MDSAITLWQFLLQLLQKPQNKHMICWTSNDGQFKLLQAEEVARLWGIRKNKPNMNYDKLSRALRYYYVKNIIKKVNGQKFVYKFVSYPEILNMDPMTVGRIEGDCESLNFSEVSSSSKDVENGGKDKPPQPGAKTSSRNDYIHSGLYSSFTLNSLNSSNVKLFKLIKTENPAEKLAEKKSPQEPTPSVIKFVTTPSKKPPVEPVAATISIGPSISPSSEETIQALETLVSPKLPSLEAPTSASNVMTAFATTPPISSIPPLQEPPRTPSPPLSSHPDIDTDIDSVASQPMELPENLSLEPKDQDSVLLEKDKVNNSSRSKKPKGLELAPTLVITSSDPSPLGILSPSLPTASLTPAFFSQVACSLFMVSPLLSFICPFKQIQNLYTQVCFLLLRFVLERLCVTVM
# Method in brief: as §1
# ETV2 = target: T10, ETV2 (Homo sapiens, UniProt O00321 1-342); conditions: protein: recombinant; tags: N-terminal GST; dsDNA, one strand shown
# T10 sequence: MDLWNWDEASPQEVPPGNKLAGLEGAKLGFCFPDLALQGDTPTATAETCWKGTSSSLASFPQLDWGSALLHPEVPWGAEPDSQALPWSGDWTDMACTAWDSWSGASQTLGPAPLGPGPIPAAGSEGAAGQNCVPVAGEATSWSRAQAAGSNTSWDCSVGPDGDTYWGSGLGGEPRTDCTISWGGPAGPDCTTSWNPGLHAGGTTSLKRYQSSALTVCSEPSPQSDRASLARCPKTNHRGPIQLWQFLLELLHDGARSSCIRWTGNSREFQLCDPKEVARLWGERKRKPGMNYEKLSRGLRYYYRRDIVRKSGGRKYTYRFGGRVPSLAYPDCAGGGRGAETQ
# Method in brief: as §1
# ELF3 = target: T11, ELF3 (Homo sapiens, UniProt P78545 1-371); conditions: protein: recombinant; tags: N-terminal GST; dsDNA, one strand shown
# T11 sequence: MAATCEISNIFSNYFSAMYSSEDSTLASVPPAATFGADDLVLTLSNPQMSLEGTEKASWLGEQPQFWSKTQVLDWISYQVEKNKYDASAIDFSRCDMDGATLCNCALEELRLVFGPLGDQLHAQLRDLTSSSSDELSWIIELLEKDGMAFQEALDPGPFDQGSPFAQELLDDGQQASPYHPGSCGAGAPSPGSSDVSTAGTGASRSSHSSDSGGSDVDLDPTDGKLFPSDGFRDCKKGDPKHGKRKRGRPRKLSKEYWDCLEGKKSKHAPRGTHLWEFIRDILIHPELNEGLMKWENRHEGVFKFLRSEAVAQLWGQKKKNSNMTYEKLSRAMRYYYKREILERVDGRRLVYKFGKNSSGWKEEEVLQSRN
# Method in brief: as §1
# CRX = CRX (Homo sapiens, UniProt O43186 1-299); conditions: protein: recombinant; tags: N-terminal GST; dsDNA, one strand shown
# Method in brief: as §1
# ETV1 = ETV1 (Homo sapiens, UniProt P50549 1-477); conditions: protein: recombinant; tags: N-terminal GST; dsDNA, one strand shown
# Method in brief: as §1
# CRX, sequence (O43186 whole entry): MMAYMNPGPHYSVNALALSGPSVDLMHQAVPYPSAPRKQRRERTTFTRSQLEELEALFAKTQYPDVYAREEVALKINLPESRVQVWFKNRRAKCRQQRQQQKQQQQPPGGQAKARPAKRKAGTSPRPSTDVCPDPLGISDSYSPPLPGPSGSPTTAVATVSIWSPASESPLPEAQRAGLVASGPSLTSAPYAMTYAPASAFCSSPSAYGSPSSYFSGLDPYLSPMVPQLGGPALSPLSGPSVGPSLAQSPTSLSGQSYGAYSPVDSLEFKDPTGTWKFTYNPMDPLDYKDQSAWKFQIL
# ELF1, sequence (P32519 whole entry): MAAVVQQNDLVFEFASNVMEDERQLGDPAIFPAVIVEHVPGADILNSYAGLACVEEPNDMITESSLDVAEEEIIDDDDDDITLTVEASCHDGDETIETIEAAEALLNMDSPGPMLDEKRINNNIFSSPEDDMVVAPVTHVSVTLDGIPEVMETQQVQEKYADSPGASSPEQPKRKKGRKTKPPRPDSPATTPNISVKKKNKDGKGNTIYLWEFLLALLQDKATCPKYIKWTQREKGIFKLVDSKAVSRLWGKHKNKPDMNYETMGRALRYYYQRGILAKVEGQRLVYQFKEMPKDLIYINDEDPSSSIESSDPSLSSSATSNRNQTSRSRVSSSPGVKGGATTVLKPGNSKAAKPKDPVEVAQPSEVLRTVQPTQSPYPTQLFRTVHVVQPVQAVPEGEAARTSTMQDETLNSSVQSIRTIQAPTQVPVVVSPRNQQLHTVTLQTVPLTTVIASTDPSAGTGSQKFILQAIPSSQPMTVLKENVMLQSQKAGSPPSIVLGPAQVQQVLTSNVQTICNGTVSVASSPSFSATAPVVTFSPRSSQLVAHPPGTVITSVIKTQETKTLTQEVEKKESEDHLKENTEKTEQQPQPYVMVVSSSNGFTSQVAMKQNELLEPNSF
# ETV1, sequence (P50549 whole entry): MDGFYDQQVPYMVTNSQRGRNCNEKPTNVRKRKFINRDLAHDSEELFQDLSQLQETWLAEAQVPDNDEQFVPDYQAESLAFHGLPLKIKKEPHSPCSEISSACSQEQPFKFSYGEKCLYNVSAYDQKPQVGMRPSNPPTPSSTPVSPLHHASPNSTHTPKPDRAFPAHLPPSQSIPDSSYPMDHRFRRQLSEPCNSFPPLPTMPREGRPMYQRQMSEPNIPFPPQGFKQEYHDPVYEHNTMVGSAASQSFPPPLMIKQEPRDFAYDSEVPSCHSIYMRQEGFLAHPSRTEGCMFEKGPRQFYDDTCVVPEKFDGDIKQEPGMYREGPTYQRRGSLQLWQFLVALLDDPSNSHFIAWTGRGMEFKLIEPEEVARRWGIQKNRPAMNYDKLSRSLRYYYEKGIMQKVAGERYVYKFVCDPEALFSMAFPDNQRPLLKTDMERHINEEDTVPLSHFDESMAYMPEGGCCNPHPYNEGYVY
# SPIB, sequence (Q01892 whole entry): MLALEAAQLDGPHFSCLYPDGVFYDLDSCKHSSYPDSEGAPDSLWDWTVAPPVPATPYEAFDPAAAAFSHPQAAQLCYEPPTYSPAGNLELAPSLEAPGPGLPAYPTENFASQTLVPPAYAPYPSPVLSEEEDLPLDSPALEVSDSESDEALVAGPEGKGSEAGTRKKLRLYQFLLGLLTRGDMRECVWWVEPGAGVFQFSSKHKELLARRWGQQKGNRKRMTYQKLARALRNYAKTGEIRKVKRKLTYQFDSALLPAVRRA
# ELF4, sequence (Q99607 whole entry): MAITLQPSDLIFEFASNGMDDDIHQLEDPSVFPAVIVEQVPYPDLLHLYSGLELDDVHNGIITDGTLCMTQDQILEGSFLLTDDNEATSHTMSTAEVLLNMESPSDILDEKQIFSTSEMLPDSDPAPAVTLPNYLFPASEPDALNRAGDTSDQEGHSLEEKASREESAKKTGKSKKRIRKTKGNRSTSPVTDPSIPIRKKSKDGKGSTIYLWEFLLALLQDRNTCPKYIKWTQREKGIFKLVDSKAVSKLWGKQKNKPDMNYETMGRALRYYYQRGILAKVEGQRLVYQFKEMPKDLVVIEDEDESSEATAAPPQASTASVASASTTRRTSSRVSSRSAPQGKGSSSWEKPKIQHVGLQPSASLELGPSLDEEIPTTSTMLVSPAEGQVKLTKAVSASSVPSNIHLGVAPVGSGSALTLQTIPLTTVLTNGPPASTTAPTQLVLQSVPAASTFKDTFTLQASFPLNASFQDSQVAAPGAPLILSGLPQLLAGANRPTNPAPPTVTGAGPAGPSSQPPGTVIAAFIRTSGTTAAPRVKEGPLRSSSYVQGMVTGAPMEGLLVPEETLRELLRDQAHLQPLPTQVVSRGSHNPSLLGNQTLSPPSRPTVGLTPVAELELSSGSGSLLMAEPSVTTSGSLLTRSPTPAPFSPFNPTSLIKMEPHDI
# ETV5, sequence (P41161 whole entry): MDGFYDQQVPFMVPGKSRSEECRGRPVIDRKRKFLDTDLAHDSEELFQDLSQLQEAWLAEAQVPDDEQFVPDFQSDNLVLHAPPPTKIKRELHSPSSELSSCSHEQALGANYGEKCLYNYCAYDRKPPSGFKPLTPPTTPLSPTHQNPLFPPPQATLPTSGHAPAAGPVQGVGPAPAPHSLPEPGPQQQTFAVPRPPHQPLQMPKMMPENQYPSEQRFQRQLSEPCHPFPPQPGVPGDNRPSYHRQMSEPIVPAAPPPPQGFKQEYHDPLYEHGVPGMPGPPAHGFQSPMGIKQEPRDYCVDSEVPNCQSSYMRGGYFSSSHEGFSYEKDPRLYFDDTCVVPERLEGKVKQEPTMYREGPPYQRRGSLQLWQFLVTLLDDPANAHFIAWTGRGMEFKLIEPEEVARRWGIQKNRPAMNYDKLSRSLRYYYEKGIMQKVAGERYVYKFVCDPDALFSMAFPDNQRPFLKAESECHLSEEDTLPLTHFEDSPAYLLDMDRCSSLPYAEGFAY
# HSF1, sequence (Q00613 whole entry): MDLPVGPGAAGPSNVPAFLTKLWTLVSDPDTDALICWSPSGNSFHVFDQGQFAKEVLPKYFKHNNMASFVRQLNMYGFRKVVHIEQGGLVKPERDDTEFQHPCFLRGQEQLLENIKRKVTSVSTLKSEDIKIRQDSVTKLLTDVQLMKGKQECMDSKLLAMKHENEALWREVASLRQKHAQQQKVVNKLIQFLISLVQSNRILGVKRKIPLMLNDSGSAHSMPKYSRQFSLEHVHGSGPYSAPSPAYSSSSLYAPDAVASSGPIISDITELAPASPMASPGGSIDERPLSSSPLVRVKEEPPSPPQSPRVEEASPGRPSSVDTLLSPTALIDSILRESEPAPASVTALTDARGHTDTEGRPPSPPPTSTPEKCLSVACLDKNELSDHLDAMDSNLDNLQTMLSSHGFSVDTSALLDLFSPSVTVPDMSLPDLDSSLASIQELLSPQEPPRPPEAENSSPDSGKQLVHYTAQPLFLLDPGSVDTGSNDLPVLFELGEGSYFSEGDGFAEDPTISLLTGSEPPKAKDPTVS
sequence,measurement,setting,value
AATGTA,binding signal,FLI1,"1.19 fold enrichment (6-mer frequency, TF over GST control)"
same,binding signal,ELK1,"1.09 fold enrichment (6-mer frequency, TF over GST control)"
same,binding signal,GABPA,"1.1 fold enrichment (6-mer frequency, TF over GST control)"
same,binding signal,ERG,"1.17 fold enrichment (6-mer frequency, TF over GST control)"
same,binding signal,ELF1,"1.16 fold enrichment (6-mer frequency, TF over GST control)"
same,binding signal,EHF,"1.22 fold enrichment (6-mer frequency, TF over GST control)"
same,binding signal,SPI1,"1.12 fold enrichment (6-mer frequency, TF over GST control)"
same,binding signal,SPIB,"1.2 fold enrichment (6-mer frequency, TF over GST control)"
same,binding signal,ELK3,"1.17 fold enrichment (6-mer frequency, TF over GST control)"
same,binding signal,FEV,"1.12 fold enrichment (6-mer frequency, TF over GST control)"
same,binding signal,ETV5,"1.11 fold enrichment (6-mer frequency, TF over GST control)"
same,binding signal,HSF1,"1.16 fold enrichment (6-mer frequency, TF over GST control)"
same,binding signal,SPIC,"1.12 fold enrichment (6-mer frequency, TF over GST control)"
same,binding signal,ELF4,"1.11 fold enrichment (6-mer frequency, TF over GST control)"
same,binding signal,ELK4,"1.32 fold enrichment (6-mer frequency, TF over GST control)"
same,binding signal,ETV2,"1.32 fold enrichment (6-mer frequency, TF over GST control)"
same,binding signal,ELF3,"1.16 fold enrichment (6-mer frequency, TF over GST control)"
same,binding signal,CRX,"1.1 fold enrichment (6-mer frequency, TF over GST control)"
same,binding signal,ETV1,"1.23 fold enrichment (6-mer frequency, TF over GST control)"
